ANO1 block: mouse TMEM16A channel inhibition, primary screen; hit rate 1.2% among 310,000; normalized B-score (activity score, 25-100; higher = stronger inhibition) at 10 µM; HEK293 TMEM16A/YFP iodide influx fluorescence, ionomycin; Q8BHY3;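 active = ratio plate-corrected score three or more library SD toward inhibition, starting fluorescence score within five deviations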;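 note: score derived from kinetic fluorescence span divided by baseline fluorescence per well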
Kir21 inh: Kir2.1 (mouse) channel inhibition. hit rate 0.85% among 310,000. B-score at 10 µM. HEK293-Kir2.1, FluxOR thallium flux fluorescence; stronger effect = lower value;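 active = fluorescence ratio B-score at or below minus 3 SD of library scores, with starting-brightness B-score within 2 SD, cut at about -4.2 in these data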;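 note: channel flux triggered by added potassium and thallium sulfate stimulus; B-score of peak minus minimum fluorescence over baseline after thallium stimulus; more negative B-score means stronger Kir2.1 block with less thallium influx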
Target sequence (P35561 whole entry, looked up): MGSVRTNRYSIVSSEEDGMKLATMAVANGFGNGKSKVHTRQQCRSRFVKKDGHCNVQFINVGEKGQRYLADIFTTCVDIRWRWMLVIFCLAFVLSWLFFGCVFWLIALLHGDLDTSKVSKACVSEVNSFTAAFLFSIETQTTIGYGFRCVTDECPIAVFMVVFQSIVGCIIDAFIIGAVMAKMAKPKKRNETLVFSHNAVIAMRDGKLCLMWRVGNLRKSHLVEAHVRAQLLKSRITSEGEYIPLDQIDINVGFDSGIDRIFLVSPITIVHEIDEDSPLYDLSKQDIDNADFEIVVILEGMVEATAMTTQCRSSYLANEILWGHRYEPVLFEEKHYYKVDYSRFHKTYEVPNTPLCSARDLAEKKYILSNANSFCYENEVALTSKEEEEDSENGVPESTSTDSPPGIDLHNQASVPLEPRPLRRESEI
ANO1 activ: activates or potentiates the mouse TMEM16A chloride channel | HEK293 TMEM16A/YFP-H148Q/I152L, iodide quench fluorescence; stronger effect = lower value | B-score at 10 µM | hit rate 0.3% among 340,000 | AID 623877;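 active = fluorescence-ratio B-score plate-corrected deviation score at least 3 library SD below zero, with starting fluorescence score within 5 deviations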;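 note: channel opened by trigger with iodide after compound preincubation; score built on the fluorescence ratio of max minus min over baseline; more negative score means more quench and so TMEM16A activation or potentiation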
CHT block: inhibits the human high affinity choline transporter; Q9GZV3; CHT-expressing cells, membrane potential dye, choline response; stronger effect = lower value; B-score at 10 µM; hit rate 0.86% among 310,000; AID 488975;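 active = B-score over 3 SD under the library average, and starting fluorescence ratio not unusually high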;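 note: choline stimulus applied at its EC90 after an EC20 pre-addition; B-score computed on integrated fluorescence ratio after choline addition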
Rce1 inh: blocks yeast Ras-converting enzyme; yeast membranes, quenched prenylated peptide cleavage fluorescence; calls only; AID 2563; hit rate 0.27% among 290,000; Q03530;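 active = fall in fluorescence gain of 50% or more versus controls, with final raw signal at or below 3038400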;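 note: plate controls were neutral control wells for no effect and wells lacking membranes for full effect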
CHT allo act: human CHT allosteric activation | Q9GZV3 | CHT-expressing cells, membrane potential dye, choline EC20; stronger effect = higher value; LV-AA mutant CHT in HEK293 cells | B-score at 10 µM | hit rate 0.49% among 310,000 | AID 488977;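 active = initial fluorescence not abnormally high and integrated response B-score, plate-corrected, over 3 SD above library mean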
Numbers without * were called inactive; i = inactive; · = no result given; + = active, no number. Sampled rows, rich in hits. Any-hit rate of the full collection: about 3.2%.

SMILES	ANO1 block	Kir21 inh	ANO1 activ	CHT block	Rce1 inh	CHT allo act
CCOc1cccc(=NC2CCCCC2)c2c(C)n(C)c(C)c12	100*	-4	i	i	i	i
Cc1ccc(NC(=O)[C@@H](NC(=O)N2C[C@H]3C[C@@H](C2)c2cccc(=O)n2C3)C(C)C)cc1	i	0.5	i	i	·	i
CCOC(=O)CCN=Cc1c(O)n(-c2ccc(Br)cc2)c(=O)[nH]c1=O	i	1.9	i	i	i	i
CC(NCc1cccc(Cl)c1Cl)C(O)c1ccccc1 (stereo not given)	i	-16*	i	i	i	i
C[C@]12CCC3C(CC[C@H]4C[C@@H](O)CC[C@]34C)C1C/C(=N/O)[C@@H]2O (stereo not given in full)	·	·	i	·	·	·
C/C=C(\C)C(=O)OC1C(C)=C2C(C1OC(=O)CCCCC)C(C)(OC(C)=O)CC(OC(=O)CCC)C1(O)C2OC(=O)C1(C)O (stereo not given)	100*	0.08	·	i	i	8*
CC1CCCC(C)N1/N=C/c1c[nH]c2ccc(Br)cc12 (stereo not given)	i	-4.3*	i	i	i	i
CCOC(=O)C1CCN(C(C)C(=O)c2c[nH]c3ccccc23)CC1 (stereo not given)	i	1.6	i	i	i	i
COc1cc(C2(C#N)CCN(C)CC2)cc(OC)c1OC	·	·	i	·	·	·
CN[C@H]1C[C@H]2O[C@@](C)([C@H]1OC)n1c3ccccc3c3c4c(c5c6ccccc6n2c5c31)C(=O)NC4	i	-0.51	·	-5.3*	i	i
S=P(NCCNP(=S)(N1CC1)N1CC1)(N1CC1)N1CC1	·	·	i	·	·	·
O=[N+]([O-])c1ccc(N2CCCCCC2)c2nonc12	i	-9	i	i	i	i
Nc1ccccc1Cl	·	·	i	·	·	·
CC[C@H](C)[C@@H]1O[C@@]2(C=CC1C)CC1C[C@@H](CC=C(C)C(O[C@H]3CC(OC)C(O[C@H]4CC(OC)C(O)C(C)O4)C(C)O3)C(C)C=CC=C3CO[C@@H]4C(O)C(C)=C[C@@H](C(=O)O1)[C@]34O)O2 (stereo not given in full)	25*	·	·	i	·	i
CC[C@H]1C2C[C@H]3[C@@H]4N(C)c5ccccc5C45C[C@H](C2[C@H]5O)N3[C@@H]1O (stereo not given in full)	100*	·	i	i	·	i
Clc1ccccc1C1NCc2ccccc2-n2cccc21 (stereo not given)	i	-5.2*	i	i	i	i
CN(C)CC1CCCCC1OC(=O)Cc1ccc(Cl)c([N+](=O)[O-])c1 (stereo not given)	i	-0.06	i	i	i	i
O=C1NC(=S)SC1=Cc1ccc(N(CCCl)CCCl)cc1	·	·	i	·	·	·
COC(=O)C1=C(C(=O)OC)C2OC1c1cc3ccccc3cc12	·	·	-4.9*	·	·	·
O=C(c1ccccc1)C(Cc1ccccc1)N1CCOCC1 (stereo not given)	·	·	i	·	·	·
CC(NCc1ccc(Cl)cc1Cl)C(O)c1ccccc1 (stereo not given)	i	-10*	i	i	i	i
Fc1ccc(C(OCCN2CCCC2)c2ccc(F)cc2)cc1	i	-2.9	i	i	i	i
O=[N+]([O-])NC1=NCCN1Cc1ccc(Cl)nc1	i	0.23	i	i	i	i
CC12CCC3C(CCC4(O)CC(O)CCC34C=NO)C1(O)CCC2C1=COC(=O)C1 (stereo not given)	·	·	i	·	·	·
CCOc1ccc(-c2c(C)n(-c3ccc(OCC)cc3)c3[n+]2CCCCC3)cc1	25*	-10*	i	i	i	i
SMILES	ANO1 block	Kir21 inh	ANO1 activ	CHT block	Rce1 inh	CHT allo act
CC(C)(O)C1C2OC(=O)C1C1(O)CC3OC34C(=O)OC2C14C (stereo not given)	·	·	i	·	·	·
O=c1cc(C(F)(F)F)c2cc3c4c(c2o1)CCCN4CCC3	i	-11	i	i	i	i
COC(=O)C1=C(c2cc3ccccc3o2)C[C@@H]2CC[C@H]1N2C(=O)N1CCC(O)CC1	i	-0.59	i	i	i	i
Cc1oc(-c2cccs2)nc1CSCC(=O)N1CCC2(CC1)OCCO2	i	0.04	i	i	+	i
c1cc(CNCCc2ccc3c(c2)OCO3)ccn1	i	2.7	i	i	i	i
c1ccc(CCCN2CCN(CCOC(c3ccccc3)c3ccccc3)CC2)cc1	i	-2.2	i	i	+	i
CCCC(C)C1C(C#N)=C(N)Oc2c1c(=O)oc1ccccc21 (stereo not given)	100*	0.01	i	i	i	i
CC(=O)O[C@H]1CCC2C3CC[C@H]4[C@@H](O)[C@H](O)CC[C@]4(C)C3CC[C@@]21C (stereo not given in full)	·	·	i	·	·	·

Screening results from PubChem.
